Values joined by “and” are separate entries in the source; they are usually repeats but may differ in a detail not shown here. Identical values can stand only once. ± gives the standard deviation of the averaged measurements.
Columns and labels:
Settings in all cases: concentration: 10 µM; 24 h
[1] = test system: HCC1569; assay: cell number relative to DMSO (% of DMSO); higher = more cells (less growth inhibition / toxicity)
How it was run: (§1)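 HCC1569 and TDF cells (800 per well, 384-well plates, RPMI with 10% FBS) were treated with compounds at 10 µM for 24 h at 37 °C, in triplicate. Cells were fixed in 3.7% formaldehyde and stained with a rabbit anti-H1.0 antibody, an AlexaFluor 647 secondary and DAPI; six fields per well were imaged at ×10. H1.0 nuclear intensity or cell number is expressed as percent of the plate DMSO control, taking the median of replicates. HCC1569 values were smoothed for positional effects.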

[2] = test system: TDF; assay: as above
How it was run: as §1

[3] = test system: TDF; assay: H1.0 immunofluorescence intensity relative to DMSO (% of DMSO); higher = stronger H1.0 induction, active = 120 or more
How it was run: as §1

[4] = test system: HCC1569; assay: H1.0 immunofluorescence intensity relative to DMSO (% of DMSO); higher = stronger H1.0 induction, active = 140 or more
How it was run: as §1
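For H1.0 immunofluorescence intensity relative to DMSO in this document: TDF is a line of transformed human dermal fibroblasts of mesenchymal origin.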
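For cell number relative to DMSO in this document: TDF denotes transformed human dermal fibroblasts of mesenchymal origin.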

SMILES	cell number [1]	cell number [2]	H1.0 immunofluorescence intensity [3]	H1.0 immunofluorescence intensity [4]
CS(=O)(=O)O.Cc1ccc(NC(=O)c2ccc(CN3CCN(C)CC3)cc2)cc1Nc1nccc(-c2cccnc2)n1 [Imatinib]	93.4	95.8	107 (inactive)	127 (inactive)
COC(=O)C(=C1OC(=O)C(c2ccccc2)=C1O)c1ccccc1 [Vulpinic acid]	98.5	95.3	89.4 (inactive)	91.2 (inactive)
CCCCOc1ccc(-c2cncc(C(=O)NCc3cccnc3N3CCOCC3)c2)cc1Cl	86.9	104	98.3 (inactive)	150 (active)
O=c1nc[nH]c2c1ncn2C1CCC(CO)O1 (stereo unspecified) [Didanosine]	101	98.9	95.7 (inactive)	109 (inactive)
CCCCCCCCCCCCCCCC(=O)NCCc1ccc(O)c(O)c1 [Palmitoyl dopamine]	92.7	101	101 (inactive)	105 (inactive)
COC(=O)CCc1ccc(OCC(O)CNC(C)C)cc1 (stereo unspecified) [Esmolol]	100	95.1	101 (inactive)	91.9 (inactive)
NC1CONC1=O [D-Cycloserine]	98.8	96.8	97.5 (inactive)	92.1 (inactive)
CCOC(=O)[C@H](CCc1ccccc1)N[C@@H](C)C(=O)N1C(=O)N(C)C[C@H]1C(=O)O.Cl	107	99.6	100 (inactive)	92.3 (inactive)
Cn1c(=O)c2[nH]cnc2n(C)c1=O.Cn1c(=O)c2[nH]cnc2n(C)c1=O.NCCN [Aminophylline ethylenediamine]	103	102	98.7 (inactive)	93.8 (inactive)
CCCCCC(O)C=CC1C(O)CC2CC(=CCCCC(=O)O)CC21 (stereo unspecified) [Carbacyclin]	103	99.1	94.8 (inactive)	100 (inactive)
CCCCCCCCCCCCCCCC(=O)OC1C(SC)OC(C(NC(=O)C2CC(CCC)CN2C)C(C)Cl)C(O)C1O.Cl (stereo unspecified) [Clindamycin palmitate.HCl]	96.5	101	93.3 (inactive)	106 (inactive)
c1ccc(-c2cnc(Nc3ccc(OCCN4CCCC4)cc3)s2)cc1 [Flt-3 Inhibitor III]	80.3	74.2	97.1 (inactive)	150 (active)
COc1cc2c(CCNC(C)=O)c[nH]c2cc1Cl [6-Chloromelatonin]	101	106	94.8 (inactive)	90 (inactive)
COc1cc(OC)c2cc(-c3ccncc3)cnc2c1.Cl.Cl [5,7-dimethoxy-3-(4-pyridinyl)quinoline dihydrochloride]	105	102	92.4 (inactive)	105 (inactive)
CCCCCC1OC1CC=CCC=CCC=CCCCC(=O)O (stereo unspecified) [14,15-Epoxyeicosatrienoic acid]	103	112	103 (inactive)	94.8 (inactive)
Cl.O=c1cc(N2CCOCC2)oc2c(-c3ccccc3)cccc12	87.7	91.7	86.9 (inactive)	141 (active)
O=C(O)CC/C=C\C[C@H]1CO[C@@H](c2ccccc2Cl)O[C@H]1c1ccccc1O	100	96.5	95.5 (inactive)	108 (inactive)
CC(CSC(=O)c1ccccc1)C(=O)N1CC(Sc2ccccc2)CC1C(=O)[O-].CC(CSC(=O)c1ccccc1)C(=O)N1CC(Sc2ccccc2)CC1C(=O)[O-].[Ca+2] (stereo unspecified)	106	119	93.2 (inactive)	95.4 (inactive)
COC(C(=O)C(O)C(C)O)C1Cc2cc3cc(OC4CC(OC5CC(O)C(O)C(C)O5)C(O)C(C)O4)c(C)c(O)c3c(O)c2C(=O)C1OC1CC(OC2CC(OC3CC(C)(O)C(O)C(C)O3)C(O)C(C)O2)C(O)C(C)O1 (stereo unspecified) [Mithramycin A]	68.7	29.9	109 (inactive)	112 (inactive)
COc1c(C)c2c(c(O)c1CC=C(C)CCC(=O)O)C(=O)OC2 [Mycophenolic Acid]	78.3 ± 3.8	63.3 ± 4.9	104 (inactive)	116 (inactive)
CCn1nc(C(=O)O)c(=O)c2cc3c(cc21)OCO3 [Cinoxacin]	97.6	105	95.7 (inactive)	97.5 (inactive)
COC1(NC(=O)CSCC#N)C(=O)N2C(C(=O)[O-])=C(CSc3nnnn3C)CSC21.[Na+] (stereo unspecified) [Cefmetazole sodium]	101	110	91.2 (inactive)	89.6 (inactive)
CCCCCN(CCCCC)C(=O)C(CCC(=O)O)NC(=O)c1ccc(Cl)c(Cl)c1 (stereo unspecified) [Lorglumide]	100	91.5	102 (inactive)	96.4 (inactive)
Br.C=CCN1CCc2c(cc(O)c(O)c2Br)C(c2ccccc2)C1 (stereo not drawn) [R(+)-6-Bromo-APB hydrobromide]	89.1	87.2	89.7 (inactive)	99.2 (inactive)
CN(C)c1ccc(C=C2C(=O)Nc3ccccc32)cc1	95.9 and 109 and 98.8	86.6 and 102 and 98.2	97 (inactive) and 108 (inactive) and 101 (inactive)	114 (inactive) and 102 (inactive) and 125 (inactive)

SMILES	cell number [1]	cell number [2]	H1.0 immunofluorescence intensity [3]	H1.0 immunofluorescence intensity [4]
CC(C)n1c(C=CC(O)CC(O)CC(=O)O)c(-c2ccc(F)cc2)c2ccccc21 (stereo unspecified) [Fluvastatin]	96.3	64.5	148 (active)	103 (inactive)
O=C(CCCc1ccc(-c2ccccc2F)cc1)Nc1ccc(O)cc1 [MK2a Inhibitor]	79	11.1	157 (active)	129 (inactive)
C[C@]12CCC(=O)C=C1CC[C@@H]1[C@@H]2[C@@H](O)C[C@@]2(C)[C@H]1CC[C@]2(O)C(=O)COC(=O)CCC(=O)[O-].[Na+]	96.3	99.8	82.3 (inactive)	103 (inactive)
C[N+](C)(C)C(Cc1c[nH]c(=S)[nH]1)C(=O)[O-] [L-Ergothioneine]	107	102	101 (inactive)	100 (inactive)
CCCCc1ncc(C=C(Cc2cccs2)C(=O)O)n1Cc1ccc(C(=O)O)cc1.CS(=O)(=O)O [Eprosartan mesylate]	97.1	91.7	96.4 (inactive)	97.4 (inactive)
CC(C)C1NC(=O)C(CCCCN)NC(=O)C(Cc2c[nH]c3ccccc23)NC(=O)C(Cc2ccc(O)cc2)NC(=O)C(C)N(C)C(=O)C(Cc2ccccc2)NC1=O (stereo unspecified) [Seglitide]	89.8	98.2	102 (inactive)	152 (active)
CCCCCC(O)C=CC1C(O)CC(O)C1CCCCCCC(=O)O (stereo unspecified) [Prostaglandin F1a]	106	101	91.9 (inactive)	97.7 (inactive)
CCCCCC(O)C=CC1C(O)CC(O)C1CC=CCCCC(=O)O (stereo not drawn) [8-Epi-prostaglandin F2a]	102	110	96.2 (inactive)	100 (inactive)
O=C(Nc1ccc(Cl)cc1)Nc1cccc(-c2cccc(N3CCCC3)n2)c1	96	87.5	98.6 (inactive)	114 (inactive)
Nc1ncnc2c1cnn2-c1ccccc1	103	110	91.4 (inactive)	104 (inactive)
CCOC(=O)C1OC1C(=O)NC(CC(C)C)C(=O)NCCC(C)C (stereo unspecified)	100	93.4	101 (inactive)	97.9 (inactive)
c1ccc(CNc2nc(NCc3ccccc3)c3ccccc3n2)cc1 [N~2~,N~4~-dibenzyl-2,4-quinazolinediamine]	33.7	39	156 (active)	88.7 (inactive)
NC1(C(=O)O)CCc2cc(C(=O)O)ccc21 (stereo unspecified)	101	113	88.5 (inactive)	84.5 (inactive)
COc1cc(/C=C/C(=O)CC(=O)/C=C/c2ccc(O)cc2)ccc1O	66.5	66.7	98.3 (inactive)	161 (active)
O=[N+]([O-])c1cccc2c(Br)[nH]nc12 [3-Bromo-7-nitroindazole]	116	113	103 (inactive)	91.9 (inactive)
CCC=CCC=CCC=CCCCCCCCCCC(=O)O [Eicosatrienoic acid]	101 ± 2.8	96.7 ± 14	100 (inactive)	99.5 (inactive)
O=c1cc(-c2ccc(O)cc2)oc2cc(O)cc(O)c12 [Apigenin]	93.5 ± 3	104 ± 3.7	89.2 (inactive)	99.9 (inactive)
COC(=O)C(C)(N)Cc1ccc(O)cc1.Cl (racemic) [alpha-Methyl-DL-tyrosine methyl ester hydrochloride]	101	103	93 (inactive)	94.3 (inactive)
O=c1cc(N2CCOCC2)oc2c(-c3ccccc3)cccc12	83.3	102	88 (inactive)	155 (active)
CS(=O)c1ccc(-c2nc(-c3ccc(F)cc3)c(-c3ccncc3)[nH]2)cc1 (stereo unspecified)	92.7	107	98 (inactive)	104 (inactive)
CC1(C)OC2CC(=O)OCC23C1CC(=O)C1(C)C3CCC2(C)C(c3ccoc3)OC(=O)C3OC321 (stereo unspecified) [Limonin]	103	104	92.2 (inactive)	90 (inactive)
C[N+]1(C)CCCC1C(=O)[O-].Cl (stereo unspecified)	96.1	115	95.9 (inactive)	109 (inactive)
Cc1nnc(SCC2=C(C(=O)[O-])N3C(=O)C(NC(=O)Cn4cnnn4)C3SC2)s1.[Na+] (stereo unspecified) [Cefazolin sodium]	101	116	87.2 (inactive)	89.5 (inactive)
CCCn1c(=O)c2[nH]c(C3CCCC3)nc2n(CCC)c1=O [8-Cyclopentyl-1,3-dipropylxanthine]	101	92.5	99.5 (inactive)	93.7 (inactive)
